# The source made the active and inactive calls. Rule for the calls: active = hit-call score of the fitted dose curve at least 0.9, where 1 is the maximum; inactive = score below 0.9.
# Columns and labels:
# Details in all cases: mRNA level, 48 h; actives raise or lower the signal
# [1] = read-out: Intercellular Adhesion Molecule 1 (ICAM1), ICAM1 (gene 3383); assay: LTEA_HepaRG_ICAM1: Life Technologies and Expression Analysis (LTEA) Assay for Intercellular Adhesion Molecule 1 (ICAM1) using HepaRG (AID 2283507)
# Summary of the method: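 ICAM1 transcript levels measured by qRT-PCR, normalized to three housekeeping genes (ACTB, GAPDH, POLR2A), after 48 h chemical exposure of HepaRG cells. Duplicate eight-point half-log series from 100 uM in 0.5% DMSO; gain or loss fitted against vehicle.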
# [2] = read-out: Insulin-like growth factor-binding protein 1 (IGFBP1), IGFBP1 (gene 3484); assay: LTEA_HepaRG_IGFBP1: Life Technologies and Expression Analysis (LTEA) Assay for Insulin-like growth factor-binding protein 1 (IGFBP1) using HepaRG (AID 2283508)
# Summary of the method: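 Read-out is qRT-PCR transcript level normalized to three housekeeping genes, fitted in both directions against 0.5% DMSO. Differentiated HepaRG cells received eight half-log concentrations (top 100 uM) in duplicate for 48 h in serum-free induction medium.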
# [3] = read-out: Interleukin 6 Receptor (IL6R), IL6R (gene 3570); assay: LTEA_HepaRG_IL6R: Life Technologies and Expression Analysis (LTEA) Assay for Interleukin 6 Receptor (IL6R) using HepaRG (AID 2283510)
# Summary of the method: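 Readout is IL6R transcript level by TaqMan qRT-PCR, normalized to three housekeeping genes and fitted bidirectionally against 0.5% DMSO controls. Human HepaRG cells received chemicals for 48 h in serum-free induction medium, highest concentration 100 uM.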
# [4] = read-out: Potassium channel subfamily K member 1 (KCNK1), KCNK1 (gene 3775); assay: LTEA_HepaRG_KCNK1: Life Technologies and Expression Analysis (LTEA) Assay for Potassium channel subfamily K member 1 (KCNK1) using HepaRG (AID 2283511)
# Summary of the method: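 Gain or loss of KCNK1 mRNA is the read-out, quantified by qRT-PCR against three housekeeping genes after 48 h chemical treatment of human HepaRG liver cells. Concentrations ran from 100 uM downward in half-log steps, vehicle 0.5% DMSO.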
# [5] = read-out: Keratin 19 (KRT19), KRT19 (gene 3880); assay: LTEA_HepaRG_KRT19: Life Technologies and Expression Analysis (LTEA) Assay for Keratin 19 (KRT19) using HepaRG (AID 2283512)
# Summary of the method: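 KRT19 transcript measured by TaqMan qRT-PCR, referenced to three housekeeping genes, after HepaRG cells received test chemicals for 48 h. Eight half-log concentrations, top 100 uM, 0.5% DMSO vehicle; increases and decreases both fitted.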
# [6] = read-out: JUN Transcription Factor, JUN (gene 3725); assay: LTEA_HepaRG_JUN: Life Technologies and Expression Analysis (LTEA) Assay for JUN Transcription Factor using HepaRG (AID 2283513)
# Summary of the method: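 Cells plated 48 h, medium switched to serum-free induction medium, then dosed 48 h (100 uM top, half-log dilutions, 0.5% DMSO). RNA isolated; JUN measured by qRT-PCR against three housekeeping genes; gain or loss fitted relative to DMSO.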
# [7] = read-out: Lipase C (LIPC), LIPC (gene 3990); assay: LTEA_HepaRG_LIPC: Life Technologies and Expression Analysis (LTEA) Assay for Lipase C (LIPC) using HepaRG (AID 2283514)
# Summary of the method: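 Read-out is LIPC transcript level by TaqMan qRT-PCR, normalized to three housekeeping genes, after 48 h chemical treatment of human HepaRG liver cells. Curves span eight concentrations topping at 100 uM; activity in either direction scored relative to 0.5% DMSO.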
# [8] = read-out: Lipoprotein lipase (LPL), LPL (gene 4023); assay: LTEA_HepaRG_LPL: Life Technologies and Expression Analysis (LTEA) Assay for Lipoprotein lipase (LPL) using HepaRG (AID 2283515)
# Summary of the method: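 Read-out is LPL transcript level by qRT-PCR, normalized to three housekeeping genes and fitted bidirectionally against the DMSO control. Human HepaRG cells received chemicals for 48 h at up to 100 uM.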
# [9] = read-out: MicroRNA 122 (MIR122), gene 406906; assay: LTEA_HepaRG_MIR122: Life Technologies and Expression Analysis (LTEA) Assay for MicroRNA 122 (MIR122) using HepaRG (AID 2283516); note: the transcript read is the microRNA miR-122
# Summary of the method: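 HepaRG plated 48 h, switched to serum-free induction medium, then treated in duplicate for 48 h (100 uM top, half-log steps, 0.5% DMSO vehicle). RNA isolated, qRT-PCR performed, concentration-response fitted both directions relative to DMSO.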
# [10] = read-out: matrix metalloproteinase-10 (MMP10), MMP10 (gene 4319); assay: LTEA_HepaRG_MMP10: Life Technologies and Expression Analysis (LTEA) Assay for matrix metalloproteinase-10 (MMP10) using HepaRG (AID 2283517)
# Summary of the method: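 Gain or loss of MMP10 mRNA is fitted relative to the 0.5% DMSO vehicle. The human hepatic line HepaRG receives a 48-hour serum-free exposure, in duplicate, with a maximum concentration of 100 uM.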
# MYC, MYC (gene 4609) = assay: LTEA_HepaRG_MYC: Life Technologies and Expression Analysis (LTEA) Assay for MYC using HepaRG (AID 2283518)
# Summary of the method: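 MYC transcript changes, up or down relative to 0.5% DMSO, from TaqMan qRT-PCR normalized to three housekeeping genes. Human HepaRG cultures received chemicals for 48 h at eight half-log concentrations up to 100 uM, in duplicate.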
# [11] = read-out: matrix metalloproteinase-3 (MMP3), MMP3 (gene 4314); assay: LTEA_HepaRG_MMP3: Life Technologies and Expression Analysis (LTEA) Assay for matrix metalloproteinase-3 (MMP3) using HepaRG (AID 2283519)
# Summary of the method: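 HepaRG, human; 48 h dosing, 8 conc. (max 100 uM, half-log), duplicate, 0.5% DMSO. Readout: MMP3 transcript by Fluidigm TaqMan qRT-PCR, ACTB/GAPDH/POLR2A-normalised. Gain or loss fitted vs DMSO.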
# [12] = read-out: Paternally Expressed 10 (PEG10), PEG10 (gene 23089); assay: LTEA_HepaRG_PEG10: Life Technologies and Expression Analysis (LTEA) Assay for Paternally Expressed 10 (PEG10) using HepaRG (AID 2283520)
# Summary of the method: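 HepaRG, 48 h post-plating → serum-free induction medium → 48 h chemical exposure (duplicate, 8-pt, max 100 uM, half-log, 0.5% DMSO) → lysis in RLT → TaqMan qRT-PCR for PEG10, ACTB/GAPDH/POLR2A normalisation.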
# [13] = read-out: Nuclear factor NF-kappa-B p105 subunit (Homo sapiens) (UniProt P19838); assay: LTEA_HepaRG_NFKB1: Life Technologies and Expression Analysis (LTEA) Assay for Nuclear Factor Kappa B Subunit 1 (NFKB1) using HepaRG (AID 2283521)
# Summary of the method: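 Differentiated human HepaRG cells in serum-free induction medium with 0.5% DMSO were exposed for 48 h to eight half-log concentrations, top 100 uM, in duplicate. NFKB1 mRNA measured by Fluidigm TaqMan qRT-PCR, normalised to ACTB, GAPDH and POLR2A; bidirectional fit versus DMSO.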
# [14] = read-out: Protein phosphatase 2A (PPP2R4), PTPA (gene 5524); assay: LTEA_HepaRG_PPP2R4: Life Technologies and Expression Analysis (LTEA) Assay for Protein phosphatase 2A (PPP2R4) using HepaRG (AID 2283522)
# Summary of the method: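 Readout is PPP2R4 transcript level by microfluidic qRT-PCR after 48 h chemical treatment of human HepaRG liver cells. Concentrations spanned 100 uM downward in half-log steps; gain or loss of signal was fitted relative to DMSO.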
# [15] = read-out: Phosphatase and tensin (PTEN), PTEN (gene 5728); assay: LTEA_HepaRG_PTEN: Life Technologies and Expression Analysis (LTEA) Assay for Phosphatase and tensin (PTEN) using HepaRG (AID 2283523)
# Summary of the method: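 Read-out is PTEN transcript level by multiplexed TaqMan qRT-PCR after 48 h chemical treatment of human HepaRG cultures in serum-free induction medium. Concentrations spanned 100 uM downward in half-log steps, 0.5% DMSO throughout; activity fitted in both directions against vehicle.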
# [16] = read-out: solute carrier (SLC22A1), SLC22A1 (gene 6580); assay: LTEA_HepaRG_SLC22A1: Life Technologies and Expression Analysis (LTEA) Assay for solute carrier (SLC22A1) using HepaRG (AID 2283524)
# Summary of the method: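 HepaRG (human liver line), 48 h dosing in serum-free induction medium; 8 conc., half-log down from 100 uM, 0.5% DMSO vehicle, duplicates. Endpoint: SLC22A1 mRNA, qRT-PCR, housekeeping-normalized; gain/loss fit vs DMSO.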
# [17] = read-out: Pyruvate Dehydrogenase Kinase 4 (PDK4), PDK4 (gene 5166); assay: LTEA_HepaRG_PDK4: Life Technologies and Expression Analysis (LTEA) Assay for Pyruvate Dehydrogenase Kinase 4 (PDK4) using HepaRG (AID 2283525)
# Summary of the method: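 In this multiplexed human HepaRG expression assay, cells are treated 48 h with test chemicals across an eight-point range starting at 100 uM. PDK4 mRNA changes, normalized to ACTB/GAPDH/POLR2A, are fitted in both directions relative to vehicle.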
# [18] = read-out: NAD(P)H dehydrogenase [quinone] 1 (NQO1), NQO1 (gene 1728); assay: LTEA_HepaRG_NQO1: Life Technologies and Expression Analysis (LTEA) Assay for NAD(P)H dehydrogenase [quinone] 1 (NQO1) using HepaRG (AID 2283526)
# Summary of the method: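 HepaRG, 48 h post-plating → serum-free induction medium → test chemical 48 h (duplicate, 100 uM top, half-log x8, 0.5% DMSO) → RNA isolation → qRT-PCR, ACTB/GAPDH/POLR2A normalization; bidirectional curve fit vs DMSO baseline.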
# Chain of Nuclear factor NF-kappa-B p105 subunit (Homo sapiens) (P19838 whole entry, looked up): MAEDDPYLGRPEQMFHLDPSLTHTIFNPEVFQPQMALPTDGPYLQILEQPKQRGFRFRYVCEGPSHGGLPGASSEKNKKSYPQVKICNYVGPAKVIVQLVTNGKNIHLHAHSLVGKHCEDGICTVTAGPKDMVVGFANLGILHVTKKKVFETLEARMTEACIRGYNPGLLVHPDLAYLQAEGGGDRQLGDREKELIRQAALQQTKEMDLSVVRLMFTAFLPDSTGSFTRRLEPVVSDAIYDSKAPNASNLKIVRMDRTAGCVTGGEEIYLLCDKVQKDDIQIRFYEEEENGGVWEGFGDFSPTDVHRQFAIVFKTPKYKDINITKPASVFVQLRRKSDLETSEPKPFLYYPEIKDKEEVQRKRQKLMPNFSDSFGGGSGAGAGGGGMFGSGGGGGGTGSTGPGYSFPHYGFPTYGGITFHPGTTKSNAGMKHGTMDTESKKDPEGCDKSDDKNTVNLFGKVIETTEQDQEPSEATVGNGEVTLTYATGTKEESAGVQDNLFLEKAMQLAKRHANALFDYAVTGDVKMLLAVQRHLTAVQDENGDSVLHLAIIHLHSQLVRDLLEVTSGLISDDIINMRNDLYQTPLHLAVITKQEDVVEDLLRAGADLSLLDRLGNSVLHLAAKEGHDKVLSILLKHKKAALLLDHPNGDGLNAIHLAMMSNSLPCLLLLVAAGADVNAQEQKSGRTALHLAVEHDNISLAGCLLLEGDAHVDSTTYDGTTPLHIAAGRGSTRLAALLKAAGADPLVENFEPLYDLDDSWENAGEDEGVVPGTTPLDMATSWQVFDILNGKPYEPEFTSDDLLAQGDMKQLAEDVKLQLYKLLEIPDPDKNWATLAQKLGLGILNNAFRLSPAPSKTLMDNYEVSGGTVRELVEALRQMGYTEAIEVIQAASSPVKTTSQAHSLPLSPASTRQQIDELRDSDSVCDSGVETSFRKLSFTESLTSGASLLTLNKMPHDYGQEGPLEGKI
structure (smiles),measurement,setting,value
Oc1ccc(C(c2ccc(O)cc2)(C(F)(F)F)C(F)(F)F)cc1,outcome,[1],inactive
same,AC50,[2],75.9 µM (active)
same,AC50,[3],89.2 µM (active)
same,outcome,[4],inactive
same,outcome,[5],inactive
same,AC50,[6],92.4 µM (active)
same,outcome,[7],inactive
same,AC50,[8],79.3 µM (active)
same,outcome,[9],inactive
same,AC50,[10],82.7 µM (active)
same,AC50,"MYC, MYC (gene 4609)",77.5 µM (active)
same,AC50,[11],76.6 µM (active)
same,outcome,[12],inactive
same,outcome,[13],inactive
same,AC50,[14],89 µM (active)
same,outcome,[15],inactive
same,AC50,[16],71.9 µM (active)
same,outcome,[17],inactive
same,AC50,[18],78.9 µM (active)
Oc1c(Cl)c(Cl)c(Cl)c(Cl)c1Cl,outcome,[1],inactive
same,AC50,[2],7.05 µM (active)
same,AC50,[3],5.66 µM (active)
same,AC50,[4],34.5 µM (active)
same,AC50,[5],6.33 µM (active)
same,outcome,[6],inactive
same,AC50,[7],4.24 µM (active)
same,AC50,[8],5.08 µM (active)
same,AC50,[9],3.65 µM (active)
same,AC50,[10],25.5 µM (active)
same,AC50,"MYC, MYC (gene 4609)",16.1 µM (active)
same,AC50,[11],6.02 µM (active)
same,AC50,[12],2.11 µM (active)
same,AC50,[14],2.22 µM (active)
same,AC50,[15],6.88 µM (active)
same,AC50,[16],3.31 µM (active)
same,outcome,[17],inactive
O=C(NC(=O)c1c(F)cccc1F)Nc1cc(Cl)c(OC(F)(F)C(F)F)c(Cl)c1,outcome,[1],inactive
same,outcome,[2],inactive
same,outcome,[3],inactive
same,outcome,[4],inactive
same,outcome,[5],inactive
same,outcome,[6],inactive
same,AC50,[7],50 µM (active)
same,outcome,[8],inactive
same,outcome,[9],inactive
same,outcome,[10],inactive
same,outcome,"MYC, MYC (gene 4609)",inactive
same,outcome,[11],inactive
same,outcome,[12],inactive
same,outcome,[13],inactive
same,outcome,[14],inactive
same,outcome,[15],inactive
same,outcome,[16],inactive
same,outcome,[17],inactive
same,outcome,[18],inactive
CCNc1nc(NC(C)C)nc(SC)n1,outcome,[1],inactive
same,outcome,[2],inactive
same,AC50,[3],11.7 µM (active)
same,outcome,[4],inactive
same,AC50,[5],32.8 µM (active)
same,outcome,[6],inactive
same,AC50,[7],61.1 µM (active)
same,outcome,[8],inactive
same,outcome,[9],inactive
same,outcome,[10],inactive
same,outcome,"MYC, MYC (gene 4609)",inactive
same,outcome,[11],inactive
same,AC50,[12],12.4 µM (active)
same,outcome,[13],inactive
same,outcome,[14],inactive
same,outcome,[15],inactive
same,AC50,[16],37.3 µM (active)
same,outcome,[17],inactive
CCCN(CCC)N=O,outcome,[1],inactive
same,outcome,[2],inactive
same,outcome,[3],inactive
same,outcome,[4],inactive
same,outcome,[5],inactive
same,outcome,[6],inactive
same,outcome,[7],inactive
same,outcome,[8],inactive
same,outcome,[9],inactive
same,outcome,[10],inactive
same,outcome,"MYC, MYC (gene 4609)",inactive
same,outcome,[11],inactive
same,outcome,[12],inactive
same,outcome,[13],inactive
same,outcome,[14],inactive
same,outcome,[15],inactive
same,outcome,[16],inactive
same,outcome,[17],inactive
